Experimental data as given in PubChem BioAssay.
Measured potencies and affinities stand elsewhere. Unmarked numbers belong to inactive results. No rule for the calls is given here.

The compounds below were run against Melanocortin receptor 4 (Homo sapiens) (UniProt P32245) (assay: MC4R antagonists, dose response, counter-screen for LGR2 antagonist project, cell-based, plate reader, cherry pick (AID 743444)). Conditions: MC4R-expressing cells, antagonist mode; series mostly up to 35 µM; activity change, negative = inhibition: at the top concentration.

SMILES	activity change, negative = inhibition
C[C@H](CO)N1C[C@H](C)[C@H](CN(C)C(=O)Nc2ccccc2)OCCCC[C@H](C)Oc2ccc(NC(=O)C3CCCCC3)cc2C1=O	-14%
C[C@H](CO)N1C[C@H](C)[C@@H](CN(C)C(=O)Nc2ccc3c(c2)OCO3)Oc2c(cccc2N(C)C)C1=O	27.3%
C[C@@H]1CN([C@@H](C)CO)S(=O)(=O)c2ccc(C3=CCCC3)cc2O[C@H]1CN(C)C(=O)c1ccccc1	-7.08%
CC(=O)N1CCc2cc(S(=O)(=O)C(C)CC(=O)NCc3ccco3)ccc21 (configuration not stated)	29.4%
C[C@H](CO)N1C[C@H](C)[C@H](CN(C)C(=O)Nc2cccc3ccccc23)OCCCC[C@H](C)Oc2ccc(NC(=O)C3CCCCC3)cc2C1=O	-15.1%
O=c1cc(-c2c(F)c(F)c(F)c(F)c2F)oc2ccccc12	20.7%
CC[C@H](CO)Oc1cc(NCc2ccc(Cl)c(Cl)c2)c2ncn(C(C)C)c2c1	-0.432%
NCC[C@H]1CC[C@H](NS(=O)(=O)Cc2ccccc2)[C@@H](CO)O1	-40.5%
COc1ccc(NC(=O)N(C)C[C@@H]2OCCCC[C@H](C)Oc3ccc(NC(=O)C4CCCCC4)cc3C(=O)N([C@H](C)CO)C[C@@H]2C)cc1	1.88%
C[C@H](CO)N1C[C@H](C)[C@H](CN(C)C(=O)Nc2ccc(F)cc2)OCCCC[C@H](C)Oc2ccc(NC(=O)Nc3ccc(F)cc3)cc2C1=O	-27.2% [at 30 µM]
C[C@H]1CCCCO[C@@H](CN(C)C(=O)Nc2ccccc2)[C@@H](C)CN([C@@H](C)CO)C(=O)c2cc(NC(=O)NC3CCCCC3)ccc2O1	11.8%
C[C@H](CO)N1C[C@H](C)[C@H](CN(C)C(=O)Nc2ccc(C(F)(F)F)cc2)OCCCC[C@H](C)Oc2ccc(NC(=O)CCC(F)(F)F)cc2C1=O	-20.9%
